# Laboratory results: PubChem BioAssay AID1964107 (National Center for Advancing Translational Sciences (NCATS), 2024)
# Screen size: about 31,000 compounds; about 360 (1.2%) were called active. Inconclusive results (about 8%) are left out. Calls come from the whole dose curve. The entries come from a sample that favours actives as a whole. Entries that show only a call come without a potency.
# Target: Polyprotein P1234 (Chikungunya virus (strain S27-African prototype)) (UniProt Q8JUX6)
# Assay: Primary qHTS for inhibitors of NSP2Pro chikungunya virus (CHIKV); note: nearly all actives have a fitted effect of over 60% in size
# Details: FRET peptide cleavage, fluorescence 1 h; series mostly up to 24.9 µM
# From the text: PI: Natalia J. Martinez Ph.D. National Center for Advancing Translational Sciences (NCATS), National Institute of Health (NIH), Rockville, Maryland Chikungunya virus (CHIKV) is a mosquito-borne RNA virus that has emerged as one of the most important global arboviral threats in the last decade. Although the first CHIKV vaccine has recently been FDA approved for use in healthy adults at increased risk, to date, there are no available antiviral drugs for CHIKV infection. CHIKV nsP2 protease plays a crucial role in the processing of the viral polypeptide precursor to release enzymes required for viral replication, thus making it a promising drug target for antiviral discovery. Here, we established a high-throughput pipeline to identify small molecule inhibitors of nsP2 proteolytic activity. The pipeline is composed of a suite of 1,536-well in vitro assays to support quantitative high-throughput (qHTS) screening campaigns. Specifically, we developed a fluorescence resonance energy transfer (FRET)-based assay using a fluorogenic peptide substrate encompassing an endogenous cleavage site and purified recombinant protease domain (nsP2pro). Using this assay, we interrogated ~37,000 small molecules, including those in drug repurposing libraries as well as chemically diverse and medicinal chemistry-friendly compounds. Hits were selected for follow-up validation against full-length nsP2 and an additional peptide. FRET-based 1,536-well assays for papain, hepatitis C virus NS3-4A, and human furin proteases were implemented to characterize compound selectivity. […] Novel compounds were identified to be potential nsP2 inhibitors and molecular docking analyses were performed to explain the binding mode of selected hits. In vitro antiviral activity was evaluated for a subset of compounds using a high-throughput CHIKV infection assay. To our knowledge, the pipeline presented here is unprecedented for CHIKV antiviral discovery research.
# PROTOCOL TABLE (as described by Inglese J, Shamu CE and Guy RK. 2007) SEQUENCE No. (e.g., 1, 2, 3, etc.); […] (e.g., Cells, Incubation, Reagent, etc.); VALUE; DESCRIPTION. 1; Control / Compound; 20 nL; Echo 655 acoustic dispenser, Greiner 1536-well solid bottom black plate. 2; Enzyme; 4 uL; BioRAPTR FRD liquid dispenser (Beckman Coulter). 3; Incubation; 15 min; room temperature. 4; Reagent; 4 uL; 2.5 uM Peptide 2 substrate. 5; Incubation; 1 hr; room temperature. 6; Detection; Fluorescence; WiewLux microplate reader (PerkinElmer), 525 nm excitation, 598/25 nm emission. NOTES (numbers refer to sequence numbers above). 1. Briefly, 20 nL DMSO, positive control ZnAc (20nM final concentration), and test compounds were transferred into a 1,536-well solid bottom black plate (789176-F, Greiner One) via Echo 655 acoustic dispenser (Beckman Coulter). For primary screens, compounds were tested at 7 concentrations, 1:3 dilution points ranging from 25 uM to 34 nM. Follow-up confirmatory screens were carried out at 11 concentrations, 1:3 dilution points from 25 uM to 0.42 nM. 2. Four uL nsP2pro enzyme mix (150 nM final concentration) in 10 mM Tris-HCl pH 8.0 with 0.01% Tween 20 assay buffer was dispensed into the plate using a BioRAPTR FRD liquid dispenser (Beckman Coulter). 3. The plate was incubated at room temperature (protected from light) for 15 min 4. Four microliter of peptide 2 substrate (2.5 uM final concentration) in assay buffer was added to the plate. 5. After 1 hour, plates were immediately read on a ViewLux high-throughput CCD imager (Exposure = 10 sec, Gain = High, Speed = Slow, Binning = 2X). The above assay was also incorporated in the NCATS HTS facility41, which allowed for robotic liquid and compound dispensing, microplate handling, and fluorescence reading.. REFERENCE: Inglese J, Shamu CE and Guy RK, Reporting data from high throughput screening of small molecule libraries, Nature Chemical Biology, 2007, 3(8): 438-441. doi.org/10.1038/nchembio0807-438.
# Potency is the fitted concentration of half-maximal effect.
# Sequence of Polyprotein P1234 (Chikungunya virus (strain S27-African prototype)) (Q8JUX6 whole entry, looked up): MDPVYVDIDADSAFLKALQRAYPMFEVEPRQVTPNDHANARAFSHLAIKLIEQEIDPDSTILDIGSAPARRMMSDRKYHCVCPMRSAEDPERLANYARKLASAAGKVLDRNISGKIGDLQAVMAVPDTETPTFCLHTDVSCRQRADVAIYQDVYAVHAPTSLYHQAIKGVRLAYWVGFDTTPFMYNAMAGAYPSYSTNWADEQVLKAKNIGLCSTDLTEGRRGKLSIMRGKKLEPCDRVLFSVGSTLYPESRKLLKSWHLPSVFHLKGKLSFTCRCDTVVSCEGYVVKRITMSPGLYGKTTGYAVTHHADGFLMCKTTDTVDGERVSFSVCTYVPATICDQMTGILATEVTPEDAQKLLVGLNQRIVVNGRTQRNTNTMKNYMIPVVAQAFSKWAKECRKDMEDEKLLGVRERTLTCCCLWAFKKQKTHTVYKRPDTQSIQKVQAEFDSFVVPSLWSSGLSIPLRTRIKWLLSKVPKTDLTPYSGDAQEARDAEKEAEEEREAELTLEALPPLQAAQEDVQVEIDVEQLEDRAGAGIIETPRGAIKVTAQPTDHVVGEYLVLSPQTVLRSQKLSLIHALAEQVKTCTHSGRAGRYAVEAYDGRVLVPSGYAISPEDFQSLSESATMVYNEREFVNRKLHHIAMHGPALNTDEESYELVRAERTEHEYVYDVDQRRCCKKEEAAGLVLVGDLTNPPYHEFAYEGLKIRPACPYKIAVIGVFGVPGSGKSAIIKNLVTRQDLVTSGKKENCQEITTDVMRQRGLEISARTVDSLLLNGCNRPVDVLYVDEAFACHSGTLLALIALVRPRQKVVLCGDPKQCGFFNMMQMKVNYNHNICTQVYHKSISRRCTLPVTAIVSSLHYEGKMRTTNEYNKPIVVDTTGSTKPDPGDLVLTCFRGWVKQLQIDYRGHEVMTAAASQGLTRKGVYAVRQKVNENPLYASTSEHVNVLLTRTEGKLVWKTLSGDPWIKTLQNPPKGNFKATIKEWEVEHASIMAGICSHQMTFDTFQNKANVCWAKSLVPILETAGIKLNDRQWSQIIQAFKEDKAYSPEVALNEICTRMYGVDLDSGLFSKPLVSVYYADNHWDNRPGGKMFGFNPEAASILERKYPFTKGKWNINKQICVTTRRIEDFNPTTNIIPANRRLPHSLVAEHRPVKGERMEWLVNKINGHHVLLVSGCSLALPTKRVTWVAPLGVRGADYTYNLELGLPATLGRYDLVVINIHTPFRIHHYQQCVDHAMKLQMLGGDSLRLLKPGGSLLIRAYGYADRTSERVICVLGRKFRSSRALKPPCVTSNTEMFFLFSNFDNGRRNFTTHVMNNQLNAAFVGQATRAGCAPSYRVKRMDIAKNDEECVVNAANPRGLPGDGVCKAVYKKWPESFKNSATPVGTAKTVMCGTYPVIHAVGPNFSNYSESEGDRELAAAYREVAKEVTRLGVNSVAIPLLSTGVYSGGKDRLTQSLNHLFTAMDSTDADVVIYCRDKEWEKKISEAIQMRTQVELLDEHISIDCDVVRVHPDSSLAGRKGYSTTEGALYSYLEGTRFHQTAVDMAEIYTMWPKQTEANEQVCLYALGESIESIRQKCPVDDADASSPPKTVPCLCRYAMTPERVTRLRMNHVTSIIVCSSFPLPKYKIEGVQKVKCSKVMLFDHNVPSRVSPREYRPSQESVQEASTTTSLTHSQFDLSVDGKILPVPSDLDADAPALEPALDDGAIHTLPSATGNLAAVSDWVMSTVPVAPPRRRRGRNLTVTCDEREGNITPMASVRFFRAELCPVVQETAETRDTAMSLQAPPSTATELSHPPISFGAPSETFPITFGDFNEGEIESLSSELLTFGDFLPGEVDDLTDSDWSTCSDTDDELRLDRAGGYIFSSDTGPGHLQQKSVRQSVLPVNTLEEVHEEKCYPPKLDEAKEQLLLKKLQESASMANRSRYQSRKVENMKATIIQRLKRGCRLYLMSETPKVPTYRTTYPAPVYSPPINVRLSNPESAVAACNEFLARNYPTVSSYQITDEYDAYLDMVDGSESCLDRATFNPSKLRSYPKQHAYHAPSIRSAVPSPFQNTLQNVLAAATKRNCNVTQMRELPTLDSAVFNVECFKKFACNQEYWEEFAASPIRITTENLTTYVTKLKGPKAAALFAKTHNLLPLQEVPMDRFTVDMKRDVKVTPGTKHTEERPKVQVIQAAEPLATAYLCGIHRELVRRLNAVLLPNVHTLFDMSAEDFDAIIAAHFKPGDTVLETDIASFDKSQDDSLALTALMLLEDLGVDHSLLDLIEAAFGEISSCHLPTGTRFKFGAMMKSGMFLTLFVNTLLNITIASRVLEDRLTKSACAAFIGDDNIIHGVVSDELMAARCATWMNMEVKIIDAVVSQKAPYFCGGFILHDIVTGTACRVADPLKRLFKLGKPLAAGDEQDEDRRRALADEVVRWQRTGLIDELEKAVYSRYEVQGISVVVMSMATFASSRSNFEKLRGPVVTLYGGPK
Structure (SMILES),Potency,"activity change, negative = inhibition"
O=C(Cn1nc(C2CC2)ccc1=O)NCCc1ccccc1,inactive,
COc1ccc(Cc2nc3ccc(C(=O)NCc4ccccc4Cl)cc3o2)cc1,inactive,
O=C(CSc1nccn1C1CCCC1)Nc1cc(C(F)(F)F)ccc1Cl,inactive,
FC(F)(F)c1cccc(N2CCN(C(=S)Nc3ccncc3)CC2)c1,inactive,
CCOC(=O)c1c(S(=O)(=O)NCC(=O)Nc2ccc(Cl)c(C(F)(F)F)c2)c(C)n(C)c1C,inactive,
CCOC(=O)c1ccc(NC(=O)c2c(NCc3cccc(OC)c3)sc3c2CCC3)cc1,inactive,
O=C(c1nc(-c2ccsc2)c2cnccn12)N1CCCC1,inactive,
CCc1nc(-c2ccc(OC3CCN(C(=O)Cc4c[nH]c5ccccc45)C3)cc2)no1 (stereo unspecified),inactive,
COc1ccc(Cc2ncc3c(n2)CN(C(=O)c2ccc(OC)c(O)c2)C3)cc1,inactive,
O=C(Nc1cc(C(F)(F)F)ccc1Cl)c1ccc2c(c1)CCN2S(=O)(=O)c1ccccc1,inactive,
COC(=O)c1c(NC(=O)CCCOc2ccccc2)sc2c1CCC(C)C2 (stereo unspecified),inactive,
C=CS(=O)(=O)N1CCCN(c2cc(NCCC(=O)O)nc(-c3ccccn3)n2)CC1,inactive,
Cc1nn(C(C)C(=O)NCCc2ccccc2)c(=O)c2c1sc1ccccc12 (stereo unspecified),inactive,
COc1cc(OC)c(C(CC(=O)N2CC(C)CC(C)C2)c2ccc3c(c2)OCO3)c(OC)c1 (stereo unspecified),inactive,
O=C(Cn1nc2c(cc1=O)CCCCC2)NC1CCN(C(=O)c2cc3ccccc3[nH]2)CC1,inactive,
Cn1nnnc1Sc1ncnc2n[nH]c(-c3cccc(S(C)(=O)=O)c3)c12,2820 nM (active),
COc1cc(C(C)=O)ccc1O[C@@H]1O[C@H](CO[C@@H]2OC[C@@H](O)[C@H](O)[C@H]2O)[C@@H](O)[C@H](O)[C@H]1O,,-10.4% [at 10 µM] (inactive)
Cn1c(C(=O)N2CCC(C(=O)N3CCN(c4ccccc4)CC3)CC2)cc2sccc21,inactive,
O=C(CSc1ncc(CO)n1Cc1ccc(Cl)cc1)NCc1ccc(F)cc1,inactive,
CCCC12CN3CC(CCC)(CN(C1)C3c1c[nH]c3ccc(OC)cc13)C2=O (stereo unspecified),inactive,
COc1ccc(C(=O)Nc2cccc(C(=O)OCc3cc(=O)n4c5c(sc4n3)CCCC5)c2)cc1,inactive,
CC(C)Oc1cccc(-c2cnc(N3CCC(C(N)=O)CC3)s2)c1,inactive,
COc1ccc(CNC(=O)c2cc3c(s2)CN(C2CC2)C3)cc1OC,inactive,
Cc1ncc([N+](=O)[O-])n1C[C@H](O)CN1CCOCC1,inactive,
CCCc1nc(C(=O)N2CCC3(CCCNC3)C2)cs1 (stereo unspecified),inactive,
N#Cc1cc(-c2nc(Nc3ccc(F)c(F)c3)c3ccccc3n2)ccn1,inactive,
